The structures appear in SMILES notation.

In assay [1] the target is MAP kinase-activated protein kinase 3 (Homo sapiens) (UniProt Q16644). The settings on record: at 1 µM.
Assay [2] concerns the target T1, Serine/threonine-protein kinase STK11 (Homo sapiens) (UniProt Q15831).
T1 sequence (whole entry): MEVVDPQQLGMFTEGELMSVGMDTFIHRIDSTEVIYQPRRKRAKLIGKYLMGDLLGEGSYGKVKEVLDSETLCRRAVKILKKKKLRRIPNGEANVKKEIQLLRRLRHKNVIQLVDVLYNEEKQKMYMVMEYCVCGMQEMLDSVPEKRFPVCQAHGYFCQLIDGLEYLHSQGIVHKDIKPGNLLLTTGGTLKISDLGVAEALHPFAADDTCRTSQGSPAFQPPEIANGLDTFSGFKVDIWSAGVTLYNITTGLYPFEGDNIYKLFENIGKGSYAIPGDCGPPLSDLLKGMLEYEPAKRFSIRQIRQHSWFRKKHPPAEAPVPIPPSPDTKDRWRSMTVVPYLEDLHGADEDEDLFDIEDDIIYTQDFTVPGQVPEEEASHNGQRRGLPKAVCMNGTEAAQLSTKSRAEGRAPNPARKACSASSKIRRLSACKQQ
As to conditions: at 1 µM.

The target in assay [3] is T1, Serine/threonine-protein kinase STK11 (Homo sapiens). The settings on record: at 10 µM.
Assay [4] addresses Serine/threonine-protein kinase 10 (Homo sapiens) (UniProt O94804). As to conditions: at 1 µM.
Assay [5] shares this target. As to conditions: at 10 µM.
Assay [6] has as its target Tyrosine-protein kinase Lck (Homo sapiens) (UniProt P06239). As to conditions: at 1 µM.
Assay [7] has the same target. As to conditions: at 10 µM.
Assay [8] shares this target. The settings on record: at 1 µM. The source holds these as a separate data set.
The target is the same in assay [9]. As to conditions: at 10 µM. This is another data set of the same source.
The target of assay [10] is Tyrosine-protein kinase Lyn (Homo sapiens) (UniProt P07948). The settings on record: at 1 µM.
Sequence of Tyrosine-protein kinase Lyn (Homo sapiens) (P07948 2-512 limits assumed): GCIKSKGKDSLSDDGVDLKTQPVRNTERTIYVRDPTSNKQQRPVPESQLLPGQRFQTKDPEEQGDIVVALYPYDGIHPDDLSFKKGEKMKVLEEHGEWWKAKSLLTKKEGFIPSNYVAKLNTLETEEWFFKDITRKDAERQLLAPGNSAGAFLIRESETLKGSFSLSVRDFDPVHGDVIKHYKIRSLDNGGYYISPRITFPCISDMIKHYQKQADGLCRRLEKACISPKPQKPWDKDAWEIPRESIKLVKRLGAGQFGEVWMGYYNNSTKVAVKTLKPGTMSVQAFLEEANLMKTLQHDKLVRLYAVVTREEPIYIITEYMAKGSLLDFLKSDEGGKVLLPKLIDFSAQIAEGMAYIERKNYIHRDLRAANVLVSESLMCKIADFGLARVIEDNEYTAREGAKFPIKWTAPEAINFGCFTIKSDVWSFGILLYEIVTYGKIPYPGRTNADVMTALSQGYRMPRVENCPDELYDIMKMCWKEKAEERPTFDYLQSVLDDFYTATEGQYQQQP
The target is the same in assay [11]. As to conditions: at 10 µM.
In assay [12] the target is Mitogen-activated protein kinase 3 (Homo sapiens) (UniProt P27361). The settings on record: at 1 µM.
Sequence of Mitogen-activated protein kinase 3 (Homo sapiens) (P27361 whole entry): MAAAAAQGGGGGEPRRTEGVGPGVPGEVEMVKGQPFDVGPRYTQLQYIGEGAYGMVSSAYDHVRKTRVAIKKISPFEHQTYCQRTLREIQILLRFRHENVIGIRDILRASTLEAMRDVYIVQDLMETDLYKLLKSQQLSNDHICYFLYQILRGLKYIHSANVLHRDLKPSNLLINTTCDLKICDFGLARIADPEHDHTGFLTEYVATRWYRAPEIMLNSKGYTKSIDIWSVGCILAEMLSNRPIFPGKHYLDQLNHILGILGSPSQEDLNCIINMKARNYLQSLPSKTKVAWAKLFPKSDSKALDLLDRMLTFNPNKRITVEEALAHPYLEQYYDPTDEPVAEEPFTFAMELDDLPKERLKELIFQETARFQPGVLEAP
Assay [13] has the same target. The settings on record: at 10 µM.
For assay [14], the target named is Mitogen-activated protein kinase 1 (Homo sapiens) (UniProt P28482). The settings on record: at 1 µM.
Sequence of Mitogen-activated protein kinase 1 (Homo sapiens) (P28482 whole entry): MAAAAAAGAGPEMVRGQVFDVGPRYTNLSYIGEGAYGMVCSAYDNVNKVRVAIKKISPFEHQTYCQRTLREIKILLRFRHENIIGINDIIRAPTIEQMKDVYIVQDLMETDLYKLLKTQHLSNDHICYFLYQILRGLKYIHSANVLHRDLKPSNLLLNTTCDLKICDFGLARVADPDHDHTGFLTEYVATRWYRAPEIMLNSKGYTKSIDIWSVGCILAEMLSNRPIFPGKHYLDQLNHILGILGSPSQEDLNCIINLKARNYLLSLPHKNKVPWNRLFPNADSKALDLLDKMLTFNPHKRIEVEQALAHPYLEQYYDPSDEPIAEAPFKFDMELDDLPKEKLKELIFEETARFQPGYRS
Assay [15] shares this target. As to conditions: at 10 µM.
The target in assay [16] is MAP kinase-activated protein kinase 2 (Homo sapiens) (UniProt P49137). The settings on record: at 1 µM.
Sequence of MAP kinase-activated protein kinase 2 (Homo sapiens) (P49137 whole entry, looked up): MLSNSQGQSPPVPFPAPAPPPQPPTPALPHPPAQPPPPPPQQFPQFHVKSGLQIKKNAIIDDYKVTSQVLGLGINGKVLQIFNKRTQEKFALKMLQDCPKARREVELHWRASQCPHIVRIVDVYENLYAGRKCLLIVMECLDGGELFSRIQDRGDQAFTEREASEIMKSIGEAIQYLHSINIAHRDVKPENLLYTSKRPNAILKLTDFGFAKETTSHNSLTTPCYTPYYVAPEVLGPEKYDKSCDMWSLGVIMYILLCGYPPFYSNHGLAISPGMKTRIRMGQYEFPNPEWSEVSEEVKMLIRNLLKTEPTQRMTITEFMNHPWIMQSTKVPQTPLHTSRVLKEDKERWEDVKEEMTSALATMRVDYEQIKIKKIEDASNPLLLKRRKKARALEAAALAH
Assay [17] shares this target. The settings on record: at 10 µM.
The target in assay [18] is MAP kinase-activated protein kinase 3 (Homo sapiens) (UniProt Q16644). The settings on record: at 10 µM.
The target in assay [19] is Serine/threonine-protein kinase MARK1 (Homo sapiens) (UniProt Q9P0L2). The settings on record: at 1 µM.
Sequence of Serine/threonine-protein kinase MARK1 (Homo sapiens) (Q9P0L2 whole entry, looked up): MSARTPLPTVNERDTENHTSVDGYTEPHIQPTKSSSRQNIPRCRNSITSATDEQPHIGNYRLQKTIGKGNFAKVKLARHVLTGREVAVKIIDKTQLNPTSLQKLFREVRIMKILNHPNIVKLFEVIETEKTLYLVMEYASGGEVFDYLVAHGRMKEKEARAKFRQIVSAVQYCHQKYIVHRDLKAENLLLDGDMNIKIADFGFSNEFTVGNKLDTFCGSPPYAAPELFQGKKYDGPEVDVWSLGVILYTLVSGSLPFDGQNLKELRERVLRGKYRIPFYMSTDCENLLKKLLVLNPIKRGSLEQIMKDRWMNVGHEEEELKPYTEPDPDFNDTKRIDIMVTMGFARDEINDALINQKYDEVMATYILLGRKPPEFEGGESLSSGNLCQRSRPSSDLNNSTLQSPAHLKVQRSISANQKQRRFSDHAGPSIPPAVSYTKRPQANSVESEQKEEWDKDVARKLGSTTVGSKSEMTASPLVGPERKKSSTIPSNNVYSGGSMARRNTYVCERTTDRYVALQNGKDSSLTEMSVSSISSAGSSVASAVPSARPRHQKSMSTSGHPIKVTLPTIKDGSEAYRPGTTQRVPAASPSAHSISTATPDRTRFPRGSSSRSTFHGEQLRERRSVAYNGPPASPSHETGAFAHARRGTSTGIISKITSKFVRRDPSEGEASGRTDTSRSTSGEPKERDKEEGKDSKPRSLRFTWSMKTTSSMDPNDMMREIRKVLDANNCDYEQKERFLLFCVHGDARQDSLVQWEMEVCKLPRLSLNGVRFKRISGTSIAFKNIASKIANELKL
The target is the same in assay [20]. The settings on record: at 10 µM.

Sequence of Tyrosine-protein kinase Lck (Homo sapiens) (P06239 2-509 limits assumed): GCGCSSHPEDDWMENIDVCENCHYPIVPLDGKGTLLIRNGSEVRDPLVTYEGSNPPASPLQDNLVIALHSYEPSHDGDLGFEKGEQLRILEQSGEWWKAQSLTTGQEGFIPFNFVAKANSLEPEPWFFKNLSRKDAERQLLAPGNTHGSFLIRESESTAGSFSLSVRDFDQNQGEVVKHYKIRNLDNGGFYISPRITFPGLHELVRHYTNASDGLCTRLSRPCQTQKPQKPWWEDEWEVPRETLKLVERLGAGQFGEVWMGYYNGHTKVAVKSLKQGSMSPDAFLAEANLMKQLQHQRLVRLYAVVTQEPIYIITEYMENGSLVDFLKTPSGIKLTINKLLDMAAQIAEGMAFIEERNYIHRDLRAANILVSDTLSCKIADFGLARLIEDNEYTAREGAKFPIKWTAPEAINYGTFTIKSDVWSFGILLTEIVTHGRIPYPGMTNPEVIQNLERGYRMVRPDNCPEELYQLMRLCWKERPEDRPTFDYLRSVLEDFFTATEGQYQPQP
Sequence of Serine/threonine-protein kinase 10 (Homo sapiens) (O94804 whole entry, looked up): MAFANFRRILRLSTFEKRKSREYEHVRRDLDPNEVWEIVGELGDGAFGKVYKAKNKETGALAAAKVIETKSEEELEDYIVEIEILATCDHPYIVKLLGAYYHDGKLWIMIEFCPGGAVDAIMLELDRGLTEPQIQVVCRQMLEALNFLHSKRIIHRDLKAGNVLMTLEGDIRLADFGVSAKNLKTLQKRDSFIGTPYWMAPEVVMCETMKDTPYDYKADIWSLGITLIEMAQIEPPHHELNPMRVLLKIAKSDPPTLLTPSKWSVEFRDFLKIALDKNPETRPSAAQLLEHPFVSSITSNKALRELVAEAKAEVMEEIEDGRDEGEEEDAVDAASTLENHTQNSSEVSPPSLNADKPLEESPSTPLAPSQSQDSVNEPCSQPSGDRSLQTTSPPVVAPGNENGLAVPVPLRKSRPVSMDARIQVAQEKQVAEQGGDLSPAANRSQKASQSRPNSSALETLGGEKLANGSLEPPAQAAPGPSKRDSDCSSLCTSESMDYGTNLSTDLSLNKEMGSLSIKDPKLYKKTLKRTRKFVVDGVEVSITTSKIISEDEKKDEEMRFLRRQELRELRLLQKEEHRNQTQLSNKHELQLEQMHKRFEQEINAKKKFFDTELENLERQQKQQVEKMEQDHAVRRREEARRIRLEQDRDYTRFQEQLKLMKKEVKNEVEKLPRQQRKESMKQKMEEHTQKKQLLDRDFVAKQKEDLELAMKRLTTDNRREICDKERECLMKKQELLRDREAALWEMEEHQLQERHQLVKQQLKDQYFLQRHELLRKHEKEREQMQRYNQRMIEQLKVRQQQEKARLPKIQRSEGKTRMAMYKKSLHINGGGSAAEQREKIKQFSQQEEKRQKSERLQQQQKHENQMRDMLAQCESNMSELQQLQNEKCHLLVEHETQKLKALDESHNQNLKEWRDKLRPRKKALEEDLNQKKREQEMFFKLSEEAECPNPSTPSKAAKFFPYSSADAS
Sequence of MAP kinase-activated protein kinase 3 (Homo sapiens) (Q16644 whole entry, looked up): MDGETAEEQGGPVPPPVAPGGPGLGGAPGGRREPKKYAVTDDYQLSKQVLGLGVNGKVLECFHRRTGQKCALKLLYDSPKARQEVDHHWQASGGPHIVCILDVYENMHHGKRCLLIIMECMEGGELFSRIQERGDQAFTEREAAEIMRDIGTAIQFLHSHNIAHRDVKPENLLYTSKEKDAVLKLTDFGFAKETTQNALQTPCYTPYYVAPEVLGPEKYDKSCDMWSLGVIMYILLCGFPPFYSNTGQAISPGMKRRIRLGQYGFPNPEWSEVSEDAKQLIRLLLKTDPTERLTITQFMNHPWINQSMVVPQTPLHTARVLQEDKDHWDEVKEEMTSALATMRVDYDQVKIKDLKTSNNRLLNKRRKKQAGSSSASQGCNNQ

For the compound `Cc1ccc(NC2=CC(=O)c3sc(C)nc3C2=O)cc1`, the residual activity in assay [1] was 85%.
On to `COC(=O)[C@@]1(O)C[C@H]2O[C@]1(C)n1c3ccccc3c3c4c(c5c6ccccc6n2c5c31)C(=O)NC4`, for which the residual activity amounted to 97% in [2]; 74% in [3]; 3% in [4]; 1% in assay [5]; 2% in assay [6]; 9% in assay [7]. For the same compound, the residual activity in assay [8] was 6%; in assay [9], 8%; in assay [10], 3%; in assay [11], 0%; in assay [12] it was 10%; in [13] it was -1%. Moreover, the residual activity in [14] is 5%; in [15], -3%; in assay [16], 0%; in [17], -6%; in assay [1], 47%; in assay [18] it was 2%. Moreover, the residual activity in [19] and in assay [20] was 0% each time.
For `N/C(=N\[N+](=O)[O-])N/N=C\c1ccc(-c2cccc([N+](=O)[O-])c2)o1`, the residual activity in assay [4] came to 94%; in assay [5] it was 99%; in assay [6], 77%; in [7], 93%; in assay [8], 96%; in [9], 91%. Besides, the residual activity is 79% in assay [10]; 66% in assay [11]; 94% in assay [12]; 99% in [13]; 88% in [18]; 98% in assay [19]. Further, the residual activity in assay [20] was found to be 85%.
With `O=C(O)/C=C/c1cc(Br)c(Br)c(Br)c1Br`, the residual activity in assay [1] amounted to 107%.
The same measure, in the same setting: the result for `CC(C)n1cnc2c(NCc3ccccc3)nc(NCCCO)nc21` reads 91%; that for `COc1ccc2c(c1)c(C1=C(c3c[nH]c4ccccc34)C(=O)NC1=O)cn2CCCN(C)C`, 103%.
For the compound `O=C1Nc2ccc3ncsc3c2/C1=C/c1c[nH]cn1`, the residual activity in [2] is 21%; in assay [3] it was 1%; in [4], 29%; in assay [5], 7%; in [6] it was 55%; in [7] it was 17%. The residual activity in assay [8] amounted to 44%; in assay [9], 23%; in assay [10], 46%; in assay [11] it was 6%; in [12], 5%; in assay [13], 0%. For the same compound, the residual activity in assay [14] is 4%; in assay [15] it was -3%; in assay [16], 82%; in assay [17] it was 67%; in assay [1], 103%; in assay [18] it was 99%. The values for the residual activity in assay [19] and in assay [20] were 9% and 0%, respectively.
As to `CC(C)[C@H](CO)Nc1nc(Nc2cccc(Cl)c2)c2ncn(C(C)C)c2n1`, the residual activity in [2] is 99%; in [3], 86%; in assay [4] it was 91%; in assay [5], 37%; in assay [6], 28%; in [7], 14%. Further, the residual activity in assay [8] was found to be 52%; in [9], 8%; in [10], 11%; in assay [11] it was 0%; in assay [12], 98%; in [13], 40%. Further, the residual activity stood at 102% in assay [14]; 33% in assay [15]; 81% in assay [16]; 88% in assay [17]; 124% in [1]; 84% in assay [18]. Moreover, the residual activity was 78% in assay [19] and 46% in assay [20].

For the origin of these results see ChEMBL document CHEMBL2218924, “A broad activity screen in support of a chemogenomic map for kinase signalling research and drug discovery” (Biochem J, 2013).
